For eight sequences, binding signal results are on record in article PMC8384837, “Expanding the binding specificity for RNA recognition by a PUF domain”.

Common to all, as to experiment: yeast three-hybrid, YBZ-1, SC-Leu-His + 0.5 mM 3-AT, 4 days
What all share (settings): tags: N-Gal4 AD-HA kept; label: inside an RPR1-promoter hybrid RNA with tandem MS2 sites; ssRNA

The target of one experiment is T1, PUM1 PUF domain R6-CHC (Homo sapiens, UniProt Q14671 828-1176, N1043C;Y1044H;Q1047C).
T1 sequence: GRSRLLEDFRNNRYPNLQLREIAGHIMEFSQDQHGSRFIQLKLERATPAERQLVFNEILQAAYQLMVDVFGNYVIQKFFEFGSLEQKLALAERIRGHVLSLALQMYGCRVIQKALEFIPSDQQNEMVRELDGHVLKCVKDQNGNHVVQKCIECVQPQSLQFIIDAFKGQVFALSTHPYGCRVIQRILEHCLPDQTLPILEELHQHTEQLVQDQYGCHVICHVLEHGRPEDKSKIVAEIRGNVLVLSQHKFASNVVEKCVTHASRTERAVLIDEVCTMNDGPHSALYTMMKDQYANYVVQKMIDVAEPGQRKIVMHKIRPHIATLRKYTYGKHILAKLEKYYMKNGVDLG
In short, it runs like this:
(§1)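 The interaction score is the log change in variant frequency from input to selection. Scores were computed in log2 with a pseudocount of 1 for absent variants, using Illumina sequencing of PCR-amplified repeat regions. The input came from four days on SC-Leu and the selection from four days on SC-Leu-His + 0.5 mM 3-AT. The cells were strain YBZ-1 (LexA–MS2 coat fusion, HIS3 reporter) co-expressing Pumilio-1 PUF domain libraries and matching RNA elements from a centromeric plasmid.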

The next experiment concerns the target PUM1 PUF domain R8-KWA (Homo sapiens, UniProt Q14671 828-1176, N1122K;Y1123W;Q1126A). In short, it runs like this: as §1
In the next experiment the target is PUM1 PUF domain R7-RRI (Homo sapiens, UniProt Q14671 828-1176, S1079R;N1080R;E1083I). In short, it runs like this: as §1
The next experiment addresses T2, PUM1 PUF domain R6-CYI (Homo sapiens, UniProt Q14671 828-1176, N1043C;Q1047I).
T2 sequence: T1 sequence with H217Y, C220I
In outline:
as §1

Another experiment addresses PUM1 PUF domain R5-QLR (Homo sapiens, UniProt Q14671 828-1176, C1007Q;R1008L;Q1011R). In outline: as §1
The target in the next experiment is PUM1 PUF domain R3-DAK (Homo sapiens, UniProt Q14671 828-1176, C935D;R936A;Q939K). In outline:
as §1

For the next experiment, the target named is PUM1 PUF domain R2-AFW (Homo sapiens, UniProt Q14671 828-1176, N899A;Y900F;Q903W). In outline:
as §1

Numbering of substitutions follows the chain as printed.

“GGCUAGAACUAGUGGAUCCCCCGGCGCCCGGCGGCUCGAGCCCGGGUAAGUGUAAAUAGUCUGCAUGCCGCCGGGCGCCAUGCCUGCAGGUCGACUCUAGAAAACAUG”: the binding signal was 3.57 log2 enrichment (interaction score) in the experiment with PUM1 PUF domain R6-CHC and 2.67 log2 enrichment (interaction score) with PUM1 PUF domain R8-KWA. In the case of “GGCUAGAACUAGUGGAUCCCCCGGCGCCCGGCGGCUCGAGCCCGGGUAAGUCUAAAUAGUCUGCAUGCCGCCGGGCGCCAUGCCUGCAGGUCGACUCUAGAAAACAUG”, the binding signal with PUM1 PUF domain R7-RRI was 5.69 log2 enrichment (interaction score).

“GGCUAGAACUAGUGGAUCCCCCGGCGCCCGGCGGCUCGAGCCCGGGUAAGUGAAAAUAGUCUGCAUGCCGCCGGGCGCCAUGCCUGCAGGUCGACUCUAGAAAACAUG”: in the experiment with PUM1 PUF domain R6-CYI, the binding signal is 5.81 log2 enrichment (interaction score). In the case of “GGCUAGAACUAGUGGAUCCCCCGGCGCCCGGCGGCUCGAGCCCGGGUAAGUGUUAAUAGUCUGCAUGCCGCCGGGCGCCAUGCCUGCAGGUCGACUCUAGAAAACAUG”, the binding signal in the experiment with PUM1 PUF domain R5-QLR was 0.88 log2 enrichment (interaction score). The same measure, in the same setting: for “GGCUAGAACUAGUGGAUCCCCCGGCGCCCGGCGGCUCGAGCCCGGGUAAGUGUCAAUAGUCUGCAUGCCGCCGGGCGCCAUGCCUGCAGGUCGACUCUAGAAAACAUG” the value was 6.43 log2 enrichment (interaction score).

Consider “GGCUAGAACUAGUGGAUCCCCCGGCGCCCGGCGGCUCGAGCCCGGGUAAGUGUAAUUAGUCUGCAUGCCGCCGGGCGCCAUGCCUGCAGGUCGACUCUAGAAAACAUG”, for which the binding signal in the experiment with PUM1 PUF domain R3-DAK is 3.6 log2 enrichment (interaction score). Consider “GGCUAGAACUAGUGGAUCCCCCGGCGCCCGGCGGCUCGAGCCCGGGUAAGUGUAAAAAGUCUGCAUGCCGCCGGGCGCCAUGCCUGCAGGUCGACUCUAGAAAACAUG”, for which the binding signal with PUM1 PUF domain R2-AFW was 4.3 log2 enrichment (interaction score).

As for “GGCUAGAACUAGUGGAUCCCCCGGCGCCCGGCGGCUCGAGCCCGGGUAAGUGUAAAGAGUCUGCAUGCCGCCGGGCGCCAUGCCUGCAGGUCGACUCUAGAAAACAUG”, in the experiment with PUM1 PUF domain R2-AFW, the binding signal was 1.14 log2 enrichment (interaction score).
